# Residue numbers refer to the chain shown, from its start. In all, about 24,000 sequences were measured (“enrichment r”: median about 0.99, highest 2% from about 3.7 on). This is one part of a sample in which the highest values are shown more often than they occur.
# T1: UNK ZnF1-3 (human, UniProt Q9C0B0 31-174)
# T1 sequence: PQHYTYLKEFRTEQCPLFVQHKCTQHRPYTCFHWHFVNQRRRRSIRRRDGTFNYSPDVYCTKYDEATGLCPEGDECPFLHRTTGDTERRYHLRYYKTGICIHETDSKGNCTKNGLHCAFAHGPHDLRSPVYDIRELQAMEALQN
# B1: 60597838_60597958_3500_3pUTR_ENSMUSG00000049323_ENSMUST00000056907|mouse|control|control (ssRNA)
# RNA: GGGAGUUCUACAGUCCGACGAUCUUUUUGGGAGCUACUUCCUUAAUGAACCAGGAGCAGCUGCUACUGUCCUUCUGGAGGGCCAUGUGCCACCUCUGCUCAGCCCACAUCACACACUGCCCAGGGCUAUGUUGCAACUAUAACCAACAGAGGAUUGAGCAUCA
# B2: chr17:45757878:45757879:+_ENSG00000108424_ENST00000290158|hu_hu|FALSE|FALSE (ssRNA)
# RNA: GGGAGUUCUACAGUCCGACGAUCUGGCCUAGCUUCUACUAAUUUCAGUACAUCCUUCCCAAAUGCUGUACAUAAGUCCCCUAUUAGUCCAGCAGCACAAGCUACUACUCCAUCUGUGUGAUCCUCAUCUCCAGCAAUGUGGUCCAACAGAGGAUUGAGCAUCA
# B3: chr19:16452684:16452685:+_ENSMUSG00000024639_ENSMUST00000025541|perfect_dup|FALSE|FALSE (ssRNA)
# RNA: GGGAGUUCUACAGUCCGACGAUCGUUUAAGAACAGAAUCACAGAGGAGUUCUGGAACCAGGGGUAGGUGAUAAUUGUUCUAAAGAGUGCUUUGCUCUCCUCCAUGCGGUUCUCAUUGUCUGACUCCACAAGAACUUGAUCAUACAACAGAGGAUUGAGCAUCA
# B4: chr5:128448638:128448639:+_ENSG00000066583_ENST00000173527|hu_mus|hu_hu_hu_mus_False|98_98 (ssRNA)
# RNA: GGGAGUUCUACAGUCCGACGAUCGGCACUCGCCUUAAUUAGAUUCUGAAUUUCCUUGAACUUCGGGUGGUCUUUGUCAGCCACCAGCUGUAGGAGGACAGCCUCACUAGUGGUCACGAUGAUCCCAGUGCGGGCAAGACGCUCCAACAGAGGAUUGAGCAUCA
# B5: chr17:57737884:57737885:+_ENSG00000141367_ENST00000269122|hu_mus|motif|central (ssRNA)
# RNA: GGGAGUUCUACAGUCCGACGAUCGUUUCCCUGGGCGAAGAGAGCAUUAAAUUUCCGGGCAAAGAGUUCUUCAGCACCAGCGGAGUUGUUCCGCACAGCCAUUCUCAGAGCCAAGUCAGGAUUUUGUAGGACAUUGGUGAUAUACAACAGAGGAUUGAGCAUCA
# B6: chr3:101400026:101400027:-_ENSG00000114391_ENST00000394077|hu_mus|FALSE|FALSE (ssRNA)
# RNA: GGGAGUUCUACAGUCCGACGAUCCUACCACACUAGCGUUUCCCACCAACUCUGGGGGCAGAGACCUUCACAGGCUUCACAAUCUUUUGUUUAGGUGCUGCCUUUGUGGGGGCCUUGGCAGCAGCCAUUGCUGUCUUCUUUGAUCAACAGAGGAUUGAGCAUCA
# B7: chr2:48026839:48026840:+_ENSG00000116062_ENST00000540021|hu_hu|hu_hu_hu_mus_False|18_58 (ssRNA)
# RNA: GGGAGUUCUACAGUCCGACGAUCAUAGUGAGCCACUAGCGUCCUAAAUCUGGAACAGUGGCGGUCAUCCGAAAACUGACCUAUGAAAAACUUGCCCAGUGAAGUGUCCACAAAGCACACACCAUAUACACGAGUGUGACCAGACAACAGAGGAUUGAGCAUCA
# B8: chr2:202488911:202488912:-_ENSG00000155755_ENST00000286196|hu_mus|hu_hu_hu_mus_False|8_98 (ssRNA)
# RNA: GGGAGUUCUACAGUCCGACGAUCAUUGAAACAUUUUCAUAAUAUUGCAGUAGCAUUUCAGCAUUAUGUAACAAAAGCUCAAUUGUAAAUACAUGUAUCUUAUAAAAAUACACUUAAAAACACGAGUAAAAAUGGGAGGCGCCACAACAGAGGAUUGAGCAUCA
# B9: chr5:67446008:67446009:+_ENSMUSG00000037736_ENSMUST00000038188|mus_mus|FALSE|FALSE (ssRNA)
# RNA: GGGAGUUCUACAGUCCGACGAUCGCCCCCAAGGGUAAGUAACACAAAUGUCUCCGGGAAUACAGUAUAUAUUAUCAGACUAGUGUCUUUGCAUUAAAAAAAAAAAAAGUUAUAGUUCAGAGUCAGAACUCGCUGGGGUAUCUACAACAGAGGAUUGAGCAUCA
# B10: chr4:95690885:95690886:+_ENSMUSG00000028572_ENSMUST00000156910|mus_mus|mus_mus_mus_hu_False|78_88 (ssRNA)
# RNA: GGGAGUUCUACAGUCCGACGAUCUUUAGAAAAUGUUAAAUACCAUGAGCAUGCUAAGUAAUUUUAAUAUUUUAUUUUACCAGAAGUCACAGGCAAGCAGACACUACAAGAAUAUAUGAAAAUGAAACUCAACAAUAUAACUGUCAACAGAGGAUUGAGCAUCA
# B11: chr15:91426070:91426071:+_ENSG00000140564_ENST00000268171|hu_mus|FALSE|FALSE (ssRNA)
# RNA: GGGAGUUCUACAGUCCGACGAUCGGCAGCCAUGGGAAGGGCAGGGUGGGUGUGGGCAUGAGAAGGUCAAGGGUCCAGCUGCUACCCCCAUUAAAAAUACAAAAAAAAAAAAAAAAAAGAAUCAGCAUCUAAAGUGAAUAAUCACAACAGAGGAUUGAGCAUCA
# B12: chr5:32794366:32794367:+_ENSMUSG00000014956_ENSMUST00000015100|mus_mus|FALSE|FALSE (ssRNA)
# RNA: GGGAGUUCUACAGUCCGACGAUCAGAAGAGAGCCAGCUAUCCAAGGCUUGUCAAAAAGGAUUCUCAUGUUCUGUGAAUCUAAAAACAAACAAACAACAAAAACCCCAAAAAACAAAACCAAUGCAGGUGAGGGUAAUACCAGACAACAGAGGAUUGAGCAUCA
# B13: chr5:67446008:67446009:+_ENSMUSG00000037736_ENSMUST00000038188|mus_mus|motif|central (ssRNA)
# RNA: B9 RNA with U80G, A81G
# B14: 131763144_131763264_1223_3pUTR_ENSMUSG00000079037_ENSMUST00000091288|mouse|control|control (ssRNA)
# RNA: GGGAGUUCUACAGUCCGACGAUCUCACCUUGUACUCUGGGUACAAGUCAGGGGAUACACCAGUAUUUAUUCACUAGACCAAAACAAAGCCCCAACUAGCCAGCAGUUAUUUGGUGUUAUAUUCUUAUUGGCCCGGUGUUAGCACAACAGAGGAUUGAGCAUCA
# B15: chr16:23113652:23113653:+_ENSMUSG00000022884_ENSMUST00000115341|mus_mus|FALSE|FALSE (ssRNA)
# RNA: GGGAGUUCUACAGUCCGACGAUCCCACAAGUAUAUUAUUAAAUGAUAGAGAACAUCUAAUACAACCAUUUCUACAUAACUAGUAAAUGAAUUUCUAAGAAAAAAAGAUUUUACAGACCCCAUCUUUUAUACCCACCCCCAACACAACAGAGGAUUGAGCAUCA
# B16: 35171164_35172336_3352_CDS_ENSMUSG00000029104_ENSMUST00000080036|mouse|control|control (ssRNA)
# RNA: GGGAGUUCUACAGUCCGACGAUCGGGGGCACUCGCUGCUAGCAAGUUUCCAGCCAAAAUCAAGGCAUCCUGAUGGGCUGAGAGAUCCAGUGGGAACCAAGCUGAUGAAAGCAAGGUGAGAAUCAUGGAGGCCAUCCCAACAGUCAACAGAGGAUUGAGCAUCA
# B17: chr10:70744696:70744697:+_ENSG00000165732_ENST00000354185|hu_hu|motif|central (ssRNA)
# RNA: GGGAGUUCUACAGUCCGACGAUCUUAAAUUAGAAAAUAUUUUCUUUGUAGAAAAUAGUAAAAAUUAUAACAUUUACCAAGCGGACCCAACAAGUUCAUUUAAACCAAAAAGUAGCUAAAUACAUUAUACAUUUAUAAAUACAGCAACAGAGGAUUGAGCAUCA
# B18: chr7:108213676:108213677:+_ENSG00000128590_ENST00000249356|hu_hu|FALSE|FALSE (ssRNA)
# RNA: GGGAGUUCUACAGUCCGACGAUCUCCAUGAAAUCUAUUUUCAGUCUGUACUGUAUGCUGAUUGGUAGAGUCAAAACCACUAAAAGAAAACAUUUUCUCCAUAUCUUCAAACAUGUCAUCAAAUAAUCCACCUCCAAAAGAAAACAACAGAGGAUUGAGCAUCA
# B19: chr1:182620099:182620100:+_ENSMUSG00000058729_ENSMUST00000085803|mus_mus|motif|central (ssRNA)
# RNA: GGGAGUUCUACAGUCCGACGAUCAACAACAAAGCUUUUAUAAAUUAUGAUAAAUUAAAAUAUUUAUUAUUAUAAUUGAUCGGUAGAACCAUGUCCCACUGUCAGUAUAUGAAACAUACACUUAAGUCCGUGUUUCCCAUCUGUCAACAGAGGAUUGAGCAUCA
# B20: chr14:89307221:89307222:+_ENSG00000165533_ENST00000346301|hu_mus|hu_hu_hu_mus_False|18_78 (ssRNA)
# RNA: GGGAGUUCUACAGUCCGACGAUCUCCUGUUUGGUUAGUGCCAGGGAGCUUCAAAGACGUUCCAGGGCGUGGGACCUGAGCAAUAGCAUUUUCAUCCAGGAUCAUUUCAGCAAUUCCUUCCUGAUCUACAUCAAUUUCAUCUAUCAACAGAGGAUUGAGCAUCA
# B21: chr7:7679991:7679992:-_ENSG00000106399_ENST00000396682|hu_hu|hu_hu_hu_mus_False|68_88 (ssRNA)
# RNA: GGGAGUUCUACAGUCCGACGAUCUGGGAUGAAUCUUUUCCAGCUUCCCUACGAAGCACACGGGCCGGUCGAUGAAUUGUGGUAACAUGCUGGCGUUGACGCGCGCUUUGGGGAGCUGCAUUAUGUCCUCCAUGAUUCUGCCGCCAACAGAGGAUUGAGCAUCA
# B22: 96788939_96789059_3507_CDS_ENSG00000066739_ENST00000359933|human|control|control (ssRNA)
# RNA: GGGAGUUCUACAGUCCGACGAUCACAAACAUCUUUCAAGGAAUGAGCACCUCCUUCCUCUUCCUCCUGGUAGUGACCAUCAUUCUCCUCUUCUUCUUCAGCUGCAAUUCUCUCCAAAAUGGAAUGCAUGGCUGGUGGAUUUAUCAACAGAGGAUUGAGCAUCA
# Biological target: T1, UNK ZnF1-3
# Assay: nsRBNS (natural sequence RNA bind-n-seq); RBNS binding buffer (assumed for nsRBNS): 25 mM Tris pH 7.5, 150 mM KCl, 3 mM MgCl2, 0.01% Triton X-100, 500 ug/ml BSA, 20 U/ml SUPERase-In, 4 C; UNK is unkempt and MSI1 is Musashi-1; names of the RNAs are library labels; protein concentration not given here; high values mean tight binding
row,Binder,binding signal
1,B1,0.845 enrichment R
2,B2,1.02 enrichment R
3,B3,0.726 enrichment R
4,B4,0.728 enrichment R
5,B5,2.06 enrichment R
6,B6,0.756 enrichment R
7,B7,1.26 enrichment R
8,B8,0.677 enrichment R
9,B9,5.07 enrichment R
10,B10,3.29 enrichment R
11,B11,19.6 enrichment R
12,B12,1.31 enrichment R
13,B13,3.48 enrichment R
14,B14,0.474 enrichment R
15,B15,3.96 enrichment R
16,B16,1.2 enrichment R
17,B17,3.65 enrichment R
18,B18,1.22 enrichment R
19,B19,7.41 enrichment R
20,B20,0.843 enrichment R
21,B21,0.498 enrichment R
22,B22,1 enrichment R

# — publication PMC12136788
